{"source": "PubChem BioAssay AID1645879", "about": "(National Center for Advancing Translational Sciences (NCATS), 2021)", "note": "Records with an inconclusive call do not appear. Active and inactive are the calls of the source. Calls come from the whole dose curve; as a rule, active = well fitted inhibition curve with a large enough effect; inconclusive = small, poorly fitted or top-dose-only effect; inactive = no such curve, though single readings can be large or run the other way."}
{"experiment": "Counterscreen qHTS assay for inhibitors of N-terminal methyltransferase 1 (NTMT1): SPKRIA Counterscreen Assay", "conditions": "biochemical qHTS; series mostly up to 99.2 µM; activity change, negative = inhibition: at the top concentration", "text": "Assay Submitter (PI): Rong Huang Ph.D,\nPurdue University, West Lafayette, IN 47907\nThe N-terminal methytransferase 1 is the first methyltransferase that methylates protein alpha-N-amines and plays an important role in regulating cell mitosis, chromatin interactions and DNA repair. It is observed to be over-expressed in various cancer patient tissues like malignant melanoma and colorectal cancer tissues. Knockdown of NTMT1 in cancer cells causes cell mitotic defects and enhances sensitivity to DNA damaging chemotherapeutics. […] These critical cellular processes in which NTMT1 is implicated, coupled with emerging links to cellular dysfunction, strengthen the inference that NTMT1 is a compelling novel anticancer target. Progress have been made in understanding the molecular properties of NTMT1 and the biological consequences of protein alpha-N-terminal methylation, but there are no specific small molecule probes available for NTMT1 to fully characterize its MTase activity. To address this unmet need, a panel of assay is created and established to enable quantitative high-throughput screening (qHTS) for novel, potent, and selective small molecule NTMT1 inhibitors. Two orthogonal qHTS that use different reagents (ThioGlo vs. MTaseGlo) are developed for primary robotic screening against the NCATS chemical library of more than 400,000 small molecules. Identified inhibitors are reacquired, validated, and further characterized.\nMTaseGlo Assay is a luminescence screen that measure the activity of methyltransferases based on the reaction product S-adenosyl homocysteine (SAH). The substrate SAM is converted to SAH upon enzyme activation. MTase-Glo reagent and detection solution convert SAH to ATP and measure the light from the luciferase reaction. Nicotinamide N-methyltransferase (NNMT) is a cystolic enzyme that catalyzes the transfer of a methyl group from the co-factor SAM onto the substrate, nicotinamide (NA) to form 1-methyl-nicotinamide (MNA) and SAH. NNMT MTaseGlo assay is used as a counterscreen to evaluate selectivity of identified inhibitors.\nSPKRIA and Ac-RCC-10 control is provided by the Huang laboratory.\nPROTOCOL TABLE; SEQUENCE No. (e.g., 1, 2, 3, etc.); […] (e.g., Cells, Incubation, Reagent, etc.); VALUE; DESCRIPTION\n1; Reagent; 3 uL; dispense assay buffer.\n2; Compound; 23 nL; pin compounds and control into the assay plate.\n3; Time; 15 min; room temperature incubation.\n4; Reagent; 1 uL; dispensed [4x] substrate or buffer.\n5; Time; 30 min; incubate at room temperature.\n6; Reagent; 1 uL; dispense MTase-Glo Reagent (R).\n7; Time; 30 min; incubate at room temperature.\n8; Reagent; 5 uL; dispense [1x] MTase-Glo Detection Solution to allow for ADP to be converted to ATP.\n9; Centrifugation; 1,000 RPMs; assay plates were centrifuged.\n10; Incubation; 30 min; room temperature.\n11; Detection; Luminescence; ViewLux plate reader (clear filter, 10 second exposure).\nNOTES (numbers refer to Sequence numbers above; values are from representative experiments)\n1; Dispense the assay buffer into Greiner 1536-well black / solid bottom assay plate (Greiner Bio One, Monroe, NC).\n2; Pin control inhibitor Ac-RCC1-10 at a final concentration range of 234 nM to 143 uM using a Wako Pin Tool (Wako Automation USA) equipped with a 1536-slotted pin array (Wako Automation, Richmond, VA). Pin compound library into the assay plates (columns 5 - 48) at a final concentration range of 97 nM to 250 uM.\n3; Incubate the assay plates at room temperature.\n4; Dispense 1 uL of substrate SPKRIA solution (final concentration 1 uM) or 1 uL buffer was added to the wells bringing the final assay volume to 4uL. The assay plate was covered with metal lids.\n5; Incubate the assay plate at room temperature.\n6; Dispense 1 uL of 5x MTase-Glo Reagent in the assay plate.\n7; Incubate at room temperature to allow for SAH to be converted to ADP\n8; Dispense 5 uL of 5x MTase-Glo Detection Solution in the assay plate to allow for ADP to be converted to ATP.\n9; Assay plates were centrifuged for 15 seconds.\n[…]"}
{"molecule": "COc1ccccc1C(=O)Nc1onc2c1CCCC2", "activity change, negative = inhibition": "-7.37% (inactive)"}
{"molecule": "Cc1ccc(-n2ncc3c(NCCO)ncnc32)cc1Cl", "Potency": "31.6 µM (active)"}
{"molecule": "CNc1sc(-c2cccc3ccccc23)nc1C#N", "activity change, negative = inhibition": "-3.5% (inactive)"}
{"molecule": "COc1ccc(C(=O)Nc2onc3c2CCCC3)cc1", "activity change, negative = inhibition": "-13.9% (inactive)"}
{"molecule": "Cc1ccc(-n2ncc3c(NCCCN(C)C)ncnc32)cc1Cl", "Potency": "44.7 µM (active)"}
{"molecule": "O=c1c2cc3c(cc2nc2sc(Nc4ccccc4)nn12)OCO3", "activity change, negative = inhibition": "-18.4% (inactive)"}
{"molecule": "NC(=O)C1CCN(c2nc(-c3ccc4c(c3)CCO4)cs2)CC1", "activity change, negative = inhibition": "-3.4% (inactive)"}
{"molecule": "Cc1cc(C)nc(NC(=S)N2CCN(c3ccccn3)CC2)c1", "activity change, negative = inhibition": "-4.7% (inactive)"}
{"molecule": "NC(=O)C1CCN(c2nc(-c3ccc(F)cc3)cs2)CC1", "Potency": "44.7 µM (active)"}
{"molecule": "COc1ccc(C(=O)Nc2noc3ccccc23)cc1", "Potency": "39.8 µM (active)"}
{"molecule": "CC(C)=CCC/C(C)=C/CC/C(C)=C/CSc1ccccc1C(=O)O", "activity change, negative = inhibition": "-2.24% (inactive)"}
{"molecule": "Cc1c(Cl)ccc2sc(N3CCN(C(=O)C4CC4)CC3)nc12", "activity change, negative = inhibition": "0.752% (inactive)"}
{"molecule": "CC(C)CCNc1ncnc2c1cnn2-c1cccc(Cl)c1", "Potency": "22.4 µM (active)"}
{"molecule": "c1cncc(-c2ccc3ncnc(NCc4cccs4)c3c2)c1", "Potency": "44.7 µM (active)"}
{"molecule": "O=c1cc(-c2ccccc2)oc2ccc(O)cc12", "Potency": "31.6 µM (active)"}
{"molecule": "COc1cccc(/C=C/c2nc(C#N)c(NCCN(C)C)o2)c1", "activity change, negative = inhibition": "-10.1% (inactive)"}
{"molecule": "Cc1ccc(Nc2ncnc3c2cnn3-c2ccccc2)c(C)c1", "Potency": "7.94 µM (active)"}
{"molecule": "NC(=O)c1ncn([C@@H]2O[C@H](CO)[C@@H](O)[C@H]2O)c1N", "activity change, negative = inhibition": "-24% (inactive)"}
{"molecule": "O=C(Nc1ccc2c(c1)CCC2)Nc1nnc(-c2ccncc2)s1", "activity change, negative = inhibition": "-10.6% (inactive)"}
{"molecule": "Oc1ccc(-c2nc(-c3ccc(F)cc3)c(-c3ccncc3)[nH]2)cc1", "Potency": "44.7 µM (active)"}
{"molecule": "CN(C)CCC=C1c2ccccc2C=Cc2ccccc21", "activity change, negative = inhibition": "-5.54% (inactive)"}
{"molecule": "COc1cc2c(cc1O)CC[C@H]1[C@@H]2CC[C@]2(C)[C@H](O)CC[C@@H]12", "Potency": "50.1 µM (active)"}
{"molecule": "Nc1ccc2nc(-c3ccc(O)cc3)sc2c1", "Potency": "44.7 µM (active)"}
{"molecule": "Cc1cc2c(s1)c1cnn(Cc3cccc(F)c3)c(=O)c1n2C", "activity change, negative = inhibition": "-5.6% (inactive)"}
{"molecule": "COCCCNc1ncnc2onc(-c3ccc(F)cc3)c12", "Potency": "50.1 µM (active)"}
{"molecule": "CC(=O)Nc1sc2c(c1-c1ccc3scnc3c1)CCNC2", "activity change, negative = inhibition": "6.48% (inactive)"}
{"molecule": "O=C(Nc1noc2ccccc12)c1c(F)cccc1F", "activity change, negative = inhibition": "-19.7% (inactive)"}
{"molecule": "O=C(Nc1noc2ccccc12)c1ccc(F)cc1", "Potency": "39.8 µM (active)"}
{"molecule": "CC(C)(C)c1ccc(-c2csc(N3CCC(C(N)=O)CC3)n2)cc1", "activity change, negative = inhibition": "-12.4% (inactive)"}
{"molecule": "COc1cccc(C(=O)Nc2nc3c(s2)CCCC3)c1", "Potency": "50.1 µM (active)"}
{"molecule": "Oc1cccc(Nc2cc(-c3ccccc3)ncn2)c1", "Potency": "39.8 µM (active)"}
{"molecule": "NC(=O)C1CCN(c2nc(-c3ccccc3Cl)cs2)CC1", "activity change, negative = inhibition": "0.963% (inactive)"}
{"molecule": "CCC1(C)CC(=O)NC1=O", "note": "(stereo not given)", "activity change, negative = inhibition": "-8.64% (inactive)"}
{"molecule": "COc1ccc(Nc2ncnc3sc4c(c23)CCCC4)cc1", "Potency": "20 µM (active)"}
{"molecule": "Cc1c(Cl)cccc1Nc1nn2c(=O)c3ccccc3nc2s1", "activity change, negative = inhibition": "-8.92% (inactive)"}
